Values joined by “and” are separate entries in the source; they are usually repeats but may differ in a detail not shown here. Equal entries are not always repeated. Records with an inconclusive call do not appear. Values without a mark were called inactive. Active and inactive are the calls of the source. The call rests on the fitted dose curve; in most records, active means well fitted curve in the direction sought with a large enough effect; inconclusive means small, poorly fitted or top-dose-only effect, or another doubt; inactive means no such curve, though single readings can be large; an effect the other way counts as inactive or inconclusive.
Legend:
[1] = molecular target: Cellular tumor antigen p53 (Homo sapiens) (UniProt P04637); assay: Primary qHTS for small molecule compounds that upregulate eGFP-tagged delta133p53alpha (in N-terminal) cells. (AID 2060322); settings: NCI-H358 eGFP-delta133p53alpha fluorescence, 24 h; activation: hits give high values; further: nearly all actives have a fitted effect of over 75% in size;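 on activation: cells pre-induced with doxycycline then dosed without doxycycline; 0% = DMSO vehicle and 100% = reference activator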
In short: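 NCI-H358 cells pre-induced 24 h with 10 ng/ml doxycycline for eGFP-delta133p53alpha, plated dox-free and exposed 24 h at 37C to titrated compounds. Fixed, Hoechst-stained; gated GFP peak intensity by laser scanning cytometry, normalized to DMSO (0%) and 57.5 uM 5-azacytidine (100%).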

[2] = BET inhibitor-based combinations targeting novel dependencies in MECOM-rearranged (r) AML: SET-2 cell line (AID 2202231); settings: SET-2 AML cells viability, CellTiter-Glo luminescence, 48 h; viability: hits give low values, concentration not given here; further: nearly all actives have a fitted effect of over 35% in size;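 on viability: plate controls were DMSO treated cells for no effect and wells without cells for full effect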
In short: (§1)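 Readout: CellTiter-Glo luminescence. Exposure: 48 h, 11 concentrations, 500 cells/well. Metric: AUC and within-line Z-AUC after DMSO/empty-well normalization.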

[3] = BET inhibitor-based combinations targeting novel dependencies in MECOM-rearranged (r) AML: OCI-AML3 cell line (AID 2202232); settings: CellTiter-Glo luminescence, 48 h; Potency: OCI-AML3 viability; series mostly up to 46 µM; further: nearly all actives have a fitted effect of over 35% in size
In short: as §1

[4] = BET inhibitor-based combinations targeting novel dependencies in MECOM-rearranged (r) AML: MV-4-11 cell line (AID 2202233); settings: MV-4-11 AML viability, CellTiter-Glo luminescence, 48 h; series mostly up to 46 µM; further: nearly all actives have a fitted effect of over 45% in size
In short: (§2)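 Seeding density was 500 cells/well, and drug exposure lasted 48 hr under standard culture conditions. Read-out used CellTiter-Glo reagent with a 15 min room-temperature incubation before luminescence measurement; AUC and Z-AUC summarize the normalized responses.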

[5] = BET inhibitor-based combinations targeting novel dependencies in MECOM-rearranged (r) AML: AML-191 cell line (AID 2202236; further: nearly all actives have a fitted effect of over 35% in size); settings: AML-191 viability, CellTiter-Glo luminescence, 48 h; series mostly up to 46 µM
In short: as §1

[6] = BET inhibitor-based combinations targeting novel dependencies in MECOM-rearranged (r) AML: AML-194 cell line (AID 2202237; further: nearly all actives have a fitted effect of over 40% in size); settings: AML-194 (MECOM-r AML) viability, CellTiter-Glo, 48 h; series mostly up to 46 µM
In short: as §1

[7] = BET inhibitor-based combinations targeting novel dependencies in MECOM-rearranged (r) AML: UCSD-AML1 cell line (AID 2202235); settings: UCSD-AML1 AML cells viability, CellTiter-Glo, 48 h; series mostly up to 46 µM; further: nearly all actives have a fitted effect of over 40% in size
In short: as §2

[8] = BET inhibitor-based combinations targeting novel dependencies in MECOM-rearranged (r) AML: HNT-34 cell line (AID 2202234); settings: HNT-34 AML viability, CellTiter-Glo luminescence, 48 h; series mostly up to 46 µM; further: nearly all actives have a fitted effect of over 35% in size
In short: as §2
Potency means the concentration at half of the fitted maximal effect.

Cellular tumor antigen p53 (Homo sapiens), sequence (P04637 whole entry, looked up): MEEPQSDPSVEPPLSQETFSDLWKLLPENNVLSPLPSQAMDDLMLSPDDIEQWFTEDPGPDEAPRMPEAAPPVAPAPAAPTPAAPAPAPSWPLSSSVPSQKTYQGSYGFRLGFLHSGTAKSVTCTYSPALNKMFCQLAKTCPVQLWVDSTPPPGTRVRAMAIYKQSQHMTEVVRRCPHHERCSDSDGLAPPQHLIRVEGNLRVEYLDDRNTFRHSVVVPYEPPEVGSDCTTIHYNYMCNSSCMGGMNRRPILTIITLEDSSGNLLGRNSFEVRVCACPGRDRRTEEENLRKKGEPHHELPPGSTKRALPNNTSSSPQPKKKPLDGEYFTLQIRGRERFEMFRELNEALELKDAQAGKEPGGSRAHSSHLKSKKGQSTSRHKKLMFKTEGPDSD

Row | Structure (SMILES) | activation [1] | viability [2] [%] | Potency [3] | Potency [4] | Potency [5] | Potency [6] | Potency [7] | Potency [2] | Potency [8] | Potency [1]
1 | O=C(Nc1cc(Cl)cc2c1[nH]c1cnccc12)c1cccnc1 | 15.9% | 102 | inactive | inactive | inactive | inactive | – | – | – | –
2 | CN(CCOc1ccc(CC2SC(=O)NC2=O)cc1)c1ccccn1 (centres undefined) | 6.69% and 5.38% | 102 | inactive | inactive | inactive | inactive | inactive | – | – | –
3 | Cn1c(=O)c(F)c(Nc2ccc(I)cc2F)c2c(=O)n(C[C@@H](O)CO)cnc21 | 15.6% | – | 0.0059 µM (active) | – | – | – | 1.32 µM (active) | 16.6 µM (active) | 0.0833 µM (active) | –
4 | COc1ccc2cccc(CCNC(C)=O)c2c1 | 3.03% | 116 | inactive | inactive | inactive | inactive | inactive | – | – | –
5 | CCn1cc(C(=O)O)c(=O)c2cc(F)c(N3CCN(C)CC3)cc21 | -2.51% and -35.6% | 97.2 | inactive | – | inactive | inactive | inactive | – | inactive | –
6 | O=C(NC1CCNCC1)c1[nH]ncc1NC(=O)c1c(Cl)cccc1Cl | – | – | 1.05 µM (active) | – | 2.09 µM (active) | – | 1.32 µM (active) | 11.8 µM (active) | 1.05 µM (active) | 0.685 µM (active)
7 | O=C1CCCC(=O)C1C(=O)c1ccc(C(F)(F)F)cc1[N+](=O)[O-] | 24.5% | 111 | inactive | inactive | inactive | inactive | inactive | – | – | –
8 | COc1cc2c(cc1OC)[C@@H]1C(=O)c3ccc4c(c3O[C@@H]1CO2)C=CC(C)(C)O4 | -3.86% | – | 0.525 µM (active) | 6.61 µM (active) | 9.34 µM (active) | 20.9 µM (active) | – | 13.2 µM (active) | – | –
9 | C=CC(=O)Nc1cc2c(Nc3ccc(F)c(Cl)c3)ncnc2cc1OCCCN1CCOCC1 | – | – | 4.68 µM (active) | 1.32 µM (active) | – | 11.8 µM (active) | 4.68 µM (active) | 14.8 µM (active) | – | 4.9 µM (active)
10 | CCc1cc(C(N)=S)ccn1 | -7.53% and 9.71% | 109 | inactive | inactive | inactive | inactive | inactive | – | – | –
11 | CCCCCNC(=O)N1CCC(CN(Cc2ccc(Cl)cc2)Cc2ccc([N+](=O)[O-])s2)C1 (centres undefined) | -3.18% | – | 18.6 µM (active) | 20.9 µM (active) | – | inactive | inactive | 20.9 µM (active) | – | –
12 | C[C@H]1C[C@@H]2[C@H]([C@@H](O)C[C@@]3(C)[C@H]2CC[C@]3(O)C(=O)CO)[C@@]2(C)C=CC(=O)C=C12 | 5.86% | 114 | inactive | inactive | 0.263 µM (active) | 0.209 µM (active) | inactive | – | – | –
13 | N#CNC(=NCCCCCCOc1ccc(Cl)cc1)Nc1ccncc1 | 37.2% | – | 0.0105 µM (active) | 0.0372 µM (active) | 0.0186 µM (active) | – | – | 13.2 µM (active) | – | –
14 | COc1ccc2nc3cc(Cl)ccc3c(Nc3cc(CN4CCCC4)c(O)c(CN4CCCC4)c3)c2n1 | 55.3% | – | 7.42 µM (active) | 4.68 µM (active) | 10.5 µM (active) | 10.5 µM (active) | 8.33 µM (active) | 7.42 µM (active) | – | –
15 | COc1c(C)c2c(c(O)c1C/C=C(\C)CCC(=O)O)C(=O)OC2 | 7.34% | – | 1.32 µM (active) | 0.742 µM (active) | 1.05 µM (active) | 1.32 µM (active) | 0.833 µM (active) | 1.18 µM (active) | – | –
16 | CCCc1cc(=O)[nH]c(=S)[nH]1 | -13.4% and -2.19% | 110 | inactive | inactive | inactive | inactive | inactive | – | – | –
17 | O=C(O)CSCC(=O)NC1CCSC1=O (centres undefined) | -13.1% and -8.37% | 95.2 | inactive | inactive | inactive | inactive | inactive | – | – | –
18 | COc1cc(S(C)(=O)=O)ccc1Nc1nc2ccc(-c3ccc(NC(=O)[C@H](C)c4ccc(F)cc4)cc3)cn2n1 | -11.7% | – | 0.934 µM (active) | 1.18 µM (active) | – | 1.32 µM (active) | 1.32 µM (active) | 0.235 µM (active) | – | –
19 | CCN(CC)CCCCNc1ncc2cc(-c3cc(OC)cc(OC)c3)c(NC(=O)NC(C)(C)C)nc2n1 | 27.9% | – | 16.6 µM (active) | 11.8 µM (active) | 18.6 µM (active) | 16.6 µM (active) | – | 20.9 µM (active) | – | –
20 | c1ccc(CNc2nc(NCc3ccccc3)c3ccccc3n2)cc1 | 44.2% | – | 18.6 µM (active) | 9.34 µM (active) | 9.34 µM (active) | – | – | 16.6 µM (active) | – | –

Row | Structure (SMILES) | activation [1] | viability [2] [%] | Potency [3] | Potency [4] | Potency [5] | Potency [6] | Potency [7] | Potency [2] | Potency [8] | Potency [1]
21 | O=c1cc(N2CCOCC2)oc2c(-c3cccc4c3sc3ccccc34)cccc12 | 27.5% | – | 8.33 µM (active) | 4.17 µM (active) | 5.9 µM (active) | – | – | 9.34 µM (active) | – | –
22 | CNC(=O)Nc1ccc(-c2nc(N3CC4CCC(C3)O4)c3cnn(C4CCC5(CC4)OCCO5)c3n2)cc1 | 8.27% | – | 0.105 µM (active) | 0.166 µM (active) | 0.0295 µM (active) | – | 0.0295 µM (active) | 0.263 µM (active) | – | –
23 | OC[C@@H](O)[C@@H](O)[C@H](O)[C@@H](O)CO | 6.34% | 117 | inactive | inactive | inactive | inactive | – | – | – | –
24 | N=c1ccn2c(n1)O[C@H]1[C@@H](O)[C@@H](CO)O[C@H]12 | 18.1% | – | 5.25 µM (active) | 1.32 µM (active) | 0.235 µM (active) | 0.118 µM (active) | 0.0833 µM (active) | 1.05 µM (active) | – | –
25 | CC1=C(C)C(=O)C(C(CCCCCC(=O)O)c2ccccc2)=C(C)C1=O (centres undefined) | -10.7% and 34% | 93.3 | inactive | inactive | inactive | – | inactive | – | – | –
26 | NNC(=O)c1ccncc1 | -11.9% and -4.14% | 110 | inactive | inactive | inactive | inactive | inactive | – | – | –
27 | COC1CCC(N(C(=O)C2CCC(C)CC2)c2cc(C3=CCCCC3)sc2C(=O)O)CC1 (centres undefined) | -11.2% | 113 | inactive | inactive | inactive | inactive | inactive | – | – | –
28 | NCCCC(O)(P(=O)(O)O)P(=O)(O)O | 36.7% and -7.88% | 114 | inactive | inactive | inactive | inactive | inactive | – | – | –
29 | CC[C@]1(O)C[C@H]2CN(CCc3c([nH]c4ccccc34)[C@@](C(=O)OC)(c3cc4c(cc3OC)N(C=O)[C@H]3[C@@](O)(C(=O)OC)[C@H](OC(C)=O)[C@]5(CC)C=CCN6CC[C@]43[C@@H]65)C2)C1 | 54.7% | – | 0.166 µM (active) | 0.166 µM (active) | 0.263 µM (active) | 0.296 µM (active) | 0.235 µM (active) | 0.833 µM (active) | – | –
30 | COc1cc2c(cc1OC)CC(=O)N(CCCN(C)C[C@H]1Cc3cc(OC)c(OC)cc31)CC2 | -11.1% | 111 | inactive | inactive | inactive | inactive | inactive | – | – | –
31 | CCOC(=O)c1ccc(OC(=O)CCCCCN=C(N)N)cc1 | 31% | 106 | inactive | – | inactive | inactive | inactive | – | inactive | –
32 | COc1ccc(-c2ccc3cc(C(=O)O)ccc3c2)cc1C12CC3CC(CC(C3)C1)C2 | -14.2% and 5.04% | 111 | 0.0033 µM (active) | – | inactive | inactive | inactive | – | inactive | –
33 | CCc1cc(Nc2nccc(-c3c(-c4ccc(OC)c(C(=O)Nc5c(F)cccc5F)c4)nc4ccccn34)n2)c(OC)cc1N1CCC(N2CCN(S(C)(=O)=O)CC2)CC1 | 14.2% and 2.68% | 113 | inactive | – | 11.8 µM (active) | 11.8 µM (active) | 10.5 µM (active) | – | – | –
34 | OC[C@H]1O[C@@H](O[C@@H]2[C@@H](CO)O[C@](O)(CO)[C@H]2O)[C@H](O)[C@@H](O)[C@H]1O | 10% | 108 | inactive | – | inactive | inactive | inactive | – | inactive | –
35 | CN1C(=O)C[C@H](C(=O)N[C@@H](Cc2cnc[nH]2)C(=O)N2CCC[C@@H]2C(N)=O)NC1=O | 8.59% | 98.4 | 18.6 µM (active) | – | 20.9 µM (active) | inactive | inactive | – | – | –
36 | C[C@]12CCC3c4ccc(O)cc4CCC3C1CCC2=O (some centres undefined) | -0.196% | 99.9 | inactive | – | inactive | inactive | 26.3 µM (active) | – | – | –
37 | O=[N+]([O-])c1cncn1CCN1CCOCC1 | -23.4% | 112 | inactive | – | inactive | inactive | inactive | – | inactive | –
38 | CC1(C)CCC(C)(C)c2cc(NC(=O)c3ccc(C(=O)O)cc3)ccc21 | -13% and 3.42% | 80.9 | inactive | – | 0.0021 µM (active) | inactive | inactive | – | 1.66 µM (active) | –
39 | Oc1ccc(OCc2ccccc2)cc1 | -16.4% and -11.2% | 81.8 | – | 9.34 µM (active) | – | – | – | – | – | –
40 | Cc1ccc(-n2nc(C(C)(C)C)cc2NC(=O)Nc2ccc(OCCN3CCOCC3)c3ccccc23)cc1 | 23.4% | 102 | 18.6 µM (active) | – | 18.6 µM (active) | inactive | inactive | – | – | –
